# Assay results: PubChem BioAssay (EPA / NIEHS)
# Records with an inconclusive call do not appear. Calls of active or inactive are those of the source. How the source made its calls: active means hit-call score of the fitted dose curve at least 0.9, where 1 is the maximum; inconclusive means response in the unintended direction; inactive means score below 0.9.
# Assay: CLD_ACTIN_24hr: CellzDirect (CLD) Gene Expression Assay for Baseline Control (Actin) at 24 hours (AID 2283670)
# Experimental: CLD_24hr is a cell-based, multiplexed-readout assay that uses hepatocyte, a human liver primary cell, with measurements taken at 24 hours after chemical dosing in a 96-well plate.CLD_ACTIN_24hr is one of 16 assay component(s) measured or calculated from the CLD_24hr assay. It is designed to make measurements of mRNA induction, a form of inducible reporter, as detected with chemiluminescence signals by Quantitative Nuclease Protection Assay (qNPA) technology.Data from the assay component CLD_ACTIN_24hr was analyzed at the endpoint, CLD_ACTIN_24hr, in the positive analysis fitting direction relative to DMSO as the negative control and baseline of activity. Using a type of inducible reporter, gain-of-signal activity can be used to understand changes in the reporter gene as they relate to the gene ACTA1. Furthermore, this assay endpoint can be referred to as a secondary readout, because this assay has produced multiple assay endpoints where this one serves a background control function. To generalize the intended target to other relatable targets, this assay endpoint is annotated to the background measurement intended target family, where subfamily is baseline control.
# Human hepatocyte cultures were treated daily for two consecutive days with fresh dosing solutions containing appropriate concentrations of the 320 ToxCast chemicals (chemical identities were blinded to CellzDirect and other ToxCast collaborators), vehicle control (0.2% DMSO), and positive control inducers as summarized in Table 1. Due to the large number of treatment groups and chemicals examined, the ToxCast chemicals were divided into two groups (spanning two independent cultures of hepatocytes from separate donor preparations (Hu778: ToxCast plates 1 and 2; Hu776: ToxCast plates 3 and 4). Each preparation of human hepatocyte cultures was treated with respective vehicle control, medium only control, set of six positive controls/reference chemicals for the five hepatic receptor pathways, and a subset of eight of the ToxCast chemicals (indoxacarb, pyrithiobac-sodium, norflurazon, cyhalofop-butyl, methomyl, thiram, acetochlor, and propiconazole). These replicate data, coupled with internal replicates designed within the blinded ToxCast chemical library, provided additional data to evaluate interindividual differences between hepatocyte preparations and their potential impact on chemical profiles.Cell morphology and integrity were evaluated using phase-contrast microscopy as an indicator of hepatocyte cell health (Tyson & Green, 1987). Cultures for each treatment group (i.e., media, vehicle [0.2% DMSO], positive control inducers [multiple concentrations], and the ToxCast chemicals [multiple concentrations]) were observed and cell morphology was assessed relative to vehicle control cultures at each harvest time point (0, 6, 24, or 48 h). […] Images were evaluated at the conclusion of the study to assess changes in cell integrity and account for the effects of chemical exposure on uncharacteristic changes in concentration-dependent gene expression profiles. The results from these determinations of apparent cytotoxicity were annotated (yes/no) alongside the corresponding qNPA data for reference.At the conclusion of each treatment period, hepatocyte cultures (96-well) were washed with 1 volume of HBSS, lysed by addition of 25 ul ArrayPlate lysis buffer (HTG, Tucson, AZ), and 70 ul/well of Denaturation Oil, denatured by incubation at 95C for 10 min, and frozen at approximately -70C until analysis by nuclease protection assay (qNPA) (Roberts et al., 2007). For qNPA analysis, cell lysates were thawed at 50C for approximately 30 min, qNPA probes were added, and samples were incubated at 95C for 10 min to begin the detection process by denaturing the target RNA, dissociating the duplexes and secondary structure hybridization. At the conclusion of the hybridization period, S1 nuclease reagent was added to each sample to digest all nonprotected nucleotides at 50C for 60-90 min. […]
row,Compound,outcome
1,CCCCCOC(=O)COc1cc(N2C(=O)C3=C(CCCC3)C2=O)c(F)cc1Cl,inactive
2,CCC(C)OC(=O)N1CCCCC1CCO (configuration not stated),inactive
3,CCCCOC(=O)[C@@H](C)Oc1ccc(Oc2ccc(C(F)(F)F)cn2)cc1,inactive
4,CCOC(=O)NCCOc1ccc(Oc2ccccc2)cc1,inactive
5,CC1(C)C(C=C(Cl)Cl)C1C(=O)OCc1cccc(Oc2ccccc2)c1 (configuration not stated),inactive
6,COC(=O)c1ccccc1S(=O)(=O)NC(=O)Nc1nc(OC(F)F)cc(OC(F)F)n1,inactive
7,CSC(=O)c1cccc2nnsc12,inactive
8,C=CCOC(Cn1ccnc1)c1ccc(Cl)cc1Cl (configuration not stated),inactive
9,COc1nc(C)nc(NC(=O)NS(=O)(=O)c2ccccc2OCCCl)n1,inactive
10,COC(=O)c1c(Cl)nn(C)c1S(=O)(=O)NC(=O)Nc1nc(OC)cc(OC)n1,inactive
11,CCOC(=O)COc1cc(-n2ncc(C(F)(F)F)c(C)c2=O)c(F)cc1Cl,inactive
12,Oc1ccc(C(c2ccc(O)cc2)C(Cl)(Cl)Cl)cc1,inactive
13,COC(=O)c1ccc(CNS(C)(=O)=O)cc1S(=O)(=O)NC(=O)Nc1nc(OC)cc(OC)n1,inactive
14,CCCCCCC(C)OC(=O)COc1nc(F)c(Cl)c(N)c1Cl (configuration not stated),inactive
15,CCCOC(=O)c1ccc(C(=O)OCCC)nc1,inactive
16,CCCN(CCC)C(=O)SCC,inactive
17,c1ccc(Nc2ccccc2)cc1,inactive
18,COc1c(Cl)ccc(Cl)c1C(=O)O,inactive
19,O=C(O)C1(C(=O)Nc2ccc(Cl)cc2Cl)CC1,inactive
20,N#CSCSc1nc2ccccc2s1,inactive
21,CCCCOC(=O)C(C)Oc1ccc(Oc2ccc(C(F)(F)F)cn2)cc1 (configuration not stated),inactive
22,COC(=O)c1ccccc1C(=O)O,inactive
23,CC(C)(C)[C@@H](O)[C@@H](Cc1ccc(Cl)cc1)n1cncn1,inactive
24,CC(C)(c1ccc(O)cc1)c1ccc(O)cc1,inactive
25,S=C(S)NCCNC(=S)S.[Mn+2].[S-]C([S-])=NCCN=C([S-])[S-].[Zn+2],inactive
26,CCOC(=O)C(C)Oc1ccc(Oc2nc3ccc(Cl)cc3o2)cc1 (configuration not stated),inactive
27,COC(=O)c1ccc(I)cc1S(=O)(=O)NC(=O)Nc1nc(C)nc(OC)n1,inactive
